Activity calls are given as the source filed them.

For one experiment, the target named is Albumin (Bos taurus) (UniProt P02769). Briefly: compounds binding labelled BSA control protein – biochemical, small-molecule microarray, Alexa647 label, 635/667 nm fluorescence, artefact control for SMM control protein annotation, profiling panel (AID 1118).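 Also: score merges 667 nm emission intensity and signal-to-noise per printed compound spot.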 As to conditions: BSA-A647 binding, fluorescence 635 nm, higher = more signal.
Albumin (Bos taurus), sequence (P02769 whole entry, looked up): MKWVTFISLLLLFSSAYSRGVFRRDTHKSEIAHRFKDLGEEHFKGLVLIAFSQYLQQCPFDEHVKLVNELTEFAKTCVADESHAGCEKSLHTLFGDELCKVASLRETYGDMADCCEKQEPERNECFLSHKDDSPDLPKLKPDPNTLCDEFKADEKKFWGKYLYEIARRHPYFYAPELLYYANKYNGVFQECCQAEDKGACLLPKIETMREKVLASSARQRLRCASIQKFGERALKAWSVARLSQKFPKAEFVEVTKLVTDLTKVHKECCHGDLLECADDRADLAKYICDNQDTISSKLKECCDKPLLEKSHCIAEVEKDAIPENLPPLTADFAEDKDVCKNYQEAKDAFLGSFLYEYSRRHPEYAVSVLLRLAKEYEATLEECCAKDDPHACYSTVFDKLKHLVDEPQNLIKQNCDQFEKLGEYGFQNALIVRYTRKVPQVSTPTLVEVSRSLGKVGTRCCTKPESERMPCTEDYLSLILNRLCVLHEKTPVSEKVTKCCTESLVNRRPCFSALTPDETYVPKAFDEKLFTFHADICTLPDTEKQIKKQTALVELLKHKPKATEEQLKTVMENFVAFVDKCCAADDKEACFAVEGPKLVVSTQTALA
Experiment [1] in a line: probe aXIP binding to arrayed compounds – biochemical, NeuroSMM set, 635/667 nm fluorescence, primary screen (AID 1119).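 Also: probe is the protein aXip251-270 applied at 1 µg/mL to compound-printed slides; binding of probe to printed compounds measured as 667 nm fluorescence plus signal to noise.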 As to conditions: small-molecule microarray, higher = more signal, called active from +8 up or from −8 down.
Experiment [2] is described as follows: probe aNOTCH3 binding on compound microarray – biochemical, small-molecule microarray, 635/667 nm fluorescence, primary screen (AID 1120).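 Also: probe is a biotin-tagged antibody raised against NOTCH3 rather than NOTCH3 protein; score merges spot fluorescence near 667 nm with spot signal to noise.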 As to conditions: higher = more signal.
Experiment [3] is described as follows: probe aNOTCH2 binding on compound microarray – biochemical, small-molecule microarray, 635/667 nm fluorescence, primary screen (AID 1121).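 Also: score merges feature fluorescence read at 667 nm with its signal to noise.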 As to conditions: higher = more signal.
The target in experiment [4] is Carbonic anhydrase 2 (Homo sapiens) (UniProt P00918). Briefly: compounds binding carbonic anhydrase 2 – biochemical, small-molecule microarray, Alexa647-labelled CAII, profiling panel (AID 1122). As to conditions: CAII-A647 binding fluorescence, higher = more signal.
The nature of experiment [5]: COS7 lysate on small-molecule microarray, probe aHis, 635 nm (AID 1123).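 Also: z-score combines 667nm fluorescence intensity with signal-to-noise per printed compound spot.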 As to conditions: COS7 cell lysate, fluorescence, higher = more signal.
Experiment [6] is described as follows: probe aLAP1 signal on lysate-treated microarray – cell lysate, small-molecule microarray, COS7 lysate, primary screen (AID 1124).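 Also: lysate comes from COS7 cells expressing LAP1 and is applied at 0.3 µg/mL; score merges spot fluorescence near 667 nm with signal-to-noise over triplicate slides.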 As to conditions: probe aLAP1, fluorescence, higher = more signal.
The next experiment relates to Sam68 (KHDRBS1). Briefly: compounds binding KHDRBS1 protein – biochemical, small-molecule microarray, 635 nm fluorescence, primary screen (AID 1125).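 Also: score merges 667 nm channel intensity with signal to noise over triplicate slides.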 As to conditions: higher = more signal.
Experiment [7] concerns Chordin-like protein 2 (CHRDL2). The experiment is described as follows: compounds binding chordin-like 2 – biochemical, small-molecule microarray, 635 nm fluorescence, primary screen (AID 1126).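 Also: printed compound slides probed with Chrdl2 protein at 4 µg/mL for 1 h at 4 C; score merges 667 nm emission intensity with signal to noise over three replicate slides.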 As to conditions: fluorescence 635 nm, higher = more signal.
Experiment [8] concerns the target Concanavalin-A (Canavalia ensiformis) (UniProt P02866). Briefly: compounds binding concanavalin A lectin – biochemical, small-molecule microarray, Alexa647 label, 635 nm, artefact control for SMM control protein annotation, primary screen (AID 1127).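 Also: z combines 667 nm emission intensity with signal-to-noise across three replicate slides.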 As to conditions: ConA-A647 binding fluorescence, higher = more signal.

Concanavalin-A (Canavalia ensiformis), sequence (P02866 whole entry, looked up): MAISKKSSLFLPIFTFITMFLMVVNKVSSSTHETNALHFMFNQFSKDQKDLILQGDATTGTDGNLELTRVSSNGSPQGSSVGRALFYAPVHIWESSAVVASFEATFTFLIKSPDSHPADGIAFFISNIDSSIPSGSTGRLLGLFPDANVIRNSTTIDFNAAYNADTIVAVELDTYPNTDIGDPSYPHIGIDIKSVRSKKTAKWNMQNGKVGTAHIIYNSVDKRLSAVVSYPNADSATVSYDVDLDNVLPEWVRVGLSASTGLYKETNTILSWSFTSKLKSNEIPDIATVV

For the compound `C=CCNC(=O)[C@@H]1[C@H]2C(=O)O[C@H](c3ccccc3)[C@H](c3ccccc3)N2[C@H](c2ccccc2OCCO)[C@@]12C(=O)Nc1ccc(C#CCC(C(=O)OC)C(=O)OC)cc12`, the composite z-score is -0.0735 with Albumin (Bos taurus); 0.514 in experiment [2]; 0.283 in experiment [3]; 0.648 in experiment [4]; 1.66 in [5]; 1.62 in experiment [6]. In addition, the composite z-score with Sam68 (KHDRBS1) was 1.27; in experiment [7], -0.14; in experiment [8], 0.727. The composite Z-score in experiment [1] is 0.822 (inactive).

Take `O=C(NCCN1CCOCC1)[C@@H]1c2ccccc2C(=O)N(C2Cc3ccccc3C2)[C@H]1c1ccc(CO)cc1`: the composite z-score in the experiment with Albumin (Bos taurus) is 0.268; in experiment [2], -0.223; in [3] it was 0.0129; in experiment [4] it was 0.498; in experiment [5] it was 0.866; in experiment [6], 1.77. In addition, the figures for the composite z-score (in the experiment on Sam68 (KHDRBS1); in [7]; in experiment [8]) were 1.01, -0.419 and 0.466, respectively. In addition, the composite Z-score in experiment [1] is -0.27 (inactive).

Consider `C=C[C@@H](OC)[C@H](OC(=O)Nc1ccc(OC)cc1)c1ccc(O)c(F)c1`, for which the composite z-score was -0.715 with Albumin (Bos taurus); -0.0581 in experiment [2]; -0.2 in experiment [3]; 0.268 in experiment [4]; 1.93 in experiment [5]; 0.117 in experiment [6]. In addition, the composite z-score is 0.21 in the experiment with Sam68 (KHDRBS1), 0.746 in experiment [7] and -0.728 in [8]. For the same compound, in [1], the composite Z-score is 0.656 (inactive).

As for `CCOC(=O)C[C@H]1[C@H](OC(=O)c2ccc(C(=O)c3ccccc3)cc2)[C@@H](NC(=O)c2ccc3ccccc3n2)c2cc(OCCCO)ccc2N1C(=O)Cc1ccc(OC)cc1`, the composite z-score in the experiment with Albumin (Bos taurus) was 0.567; in experiment [2], 0.0779; in experiment [3], -0.153; in experiment [4], -0.175; in experiment [5] it was 0.759; in experiment [6], -0.263. Moreover, the results for the composite z-score (in the experiment with Sam68 (KHDRBS1); in experiment [7]; in [8]) were 0.627, -0.384 and 0.93, respectively. In [1], the composite Z-score was -0.201 (inactive).

As to `COc1ccc(C#Cc2ccc3c(c2)[C@]2(C(=O)N3)[C@H](c3ccc(O)cc3)N3[C@H](c4ccccc4)[C@H](c4ccccc4)OC(=O)[C@H]3[C@@H]2C(=O)Nc2nc3ccccc3s2)cc1`, the composite z-score with Albumin (Bos taurus) is 0.67; in [2], -0.014; in [3], 0.117; in experiment [4], 0.61; in [5] it was 2.47; in experiment [6], 0.98. Besides, the composite z-score stood at 1.29 in the experiment on Sam68 (KHDRBS1), 0.428 in experiment [7] and 1.08 in experiment [8]. In experiment [1], the composite Z-score is 0.276 (inactive).

For `C=C(/C(=C/C[C@H](OC(C)=O)c1ccc(CO)o1)c1cnc2ccccc2c1)C(C)C`, the composite z-score with Albumin (Bos taurus) was 0.899; in experiment [2], 0.245; in [3], -0.148; in experiment [4], 0.945; in [5], 0.948; in experiment [6], 0.269. Also, the composite z-score in the experiment with Sam68 (KHDRBS1) was found to be 1.29; in experiment [7] it was 1.06; in experiment [8] it was 1.14. Further, in experiment [1], the composite Z-score was 0.456 (inactive).

As for `CCCCC(CC)C(O)C1C=CC2C(=O)N(c3ccccc3)C(=O)C2N1Nc1ccc(C#N)cc1` (stereo not given), the composite z-score stood at 1.02 with Albumin (Bos taurus); 0.64 in experiment [2]; 0.353 in experiment [3]; 0.595 in experiment [4]; 2.21 in experiment [5]; 0.664 in [6]. Besides, the composite z-score with Sam68 (KHDRBS1) was found to be 1.13; in experiment [7], 0.0027; in experiment [8], 1.2. The composite Z-score in experiment [1] was 0.369 (inactive).

Take `C=CC[C@]1(C(=O)N2CCOCC2)COC(c2ccc(OCCCO)cc2)=N1`: the composite z-score is 1.08 with Albumin (Bos taurus); 0.298 in experiment [2]; -0.13 in [3]; 0.777 in experiment [4]; 3.27 in experiment [5]; 1.6 in [6]. The composite z-score in the experiment with Sam68 (KHDRBS1) was 1.28; in experiment [7], 0.191; in experiment [8] it was 1.16. Besides, in [1], the composite Z-score was -0.275 (inactive).

With `CCOC(=O)C[C@H]1[C@H](OC(=O)c2cc3ccccc3oc2=O)[C@@H](NC(=O)c2ccc3ccccc3n2)c2cc(OCCCO)ccc2N1C(=O)Cc1ccc(OC)cc1`, the composite z-score with Albumin (Bos taurus) was 0.463; in experiment [2], 0.127; in experiment [3], -0.0878; in [4], 0.356; in experiment [5], 0.219; in experiment [6], -0.0863. Moreover, the composite z-score with Sam68 (KHDRBS1) is 1.22; in [7] it was 0.368; in experiment [8], 1.05. Further, the composite Z-score in experiment [1] was 0.35 (inactive).

Turning to `O=C1NC(=O)C2C1C=CC(C(O)c1ccco1)N2Nc1ccc(Cl)cc1Cl` (stereo not given), the composite z-score with Albumin (Bos taurus) is 0.78; in experiment [2], -0.0967; in experiment [3] it was -0.153; in [4] it was 0.794; in experiment [5], 1.28; in experiment [6], 0.317. In addition, the composite z-score was -0.0532 in the experiment on Sam68 (KHDRBS1), 0.167 in [7] and 0.321 in [8]. In addition, in [1], the composite Z-score was 0.731 (inactive).

Turning to `[N-]=[N+]=Nc1ccccc1C[C@@]1(C(N)=O)N=C(c2ccc(OCCCO)cc2)O[C@@H]1c1ccccc1N=[N+]=[N-]`, the composite z-score with Albumin (Bos taurus) was 1.01; in experiment [2], 0.0059; in experiment [3], 0.0342; in experiment [4], 0.441; in experiment [5] it was 1.34; in experiment [6], -0.0264. In addition, the composite z-score in the experiment on Sam68 (KHDRBS1) is 0.666; in experiment [7], -0.359; in [8], 0.716. The composite Z-score in experiment [1] was 0.127 (inactive).

In the case of `C=C(C(=O)CC[C@H](OC(=O)c1ccccc1-c1ccccc1C(=O)O)c1cccc(OCCO)c1)C(C)C`, the composite z-score with Albumin (Bos taurus) is 0.688; in experiment [2], -0.185; in experiment [3], -0.162; in [4], 0.696; in [5], 0.715; in experiment [6] it was 0.2. Also, the composite z-score in the experiment on Sam68 (KHDRBS1) is -0.192; in experiment [7] it was -0.0748; in [8], 0.0561. Also, the composite Z-score in experiment [1] was -0.302 (inactive).

For the compound `CN(C)C(=O)[C@@]1(Cc2ccccc2CN=[N+]=[N-])N=C(c2ccc(OCCCO)cc2)O[C@H]1c1ccccc1N=[N+]=[N-]`, the composite z-score with Albumin (Bos taurus) is 0.973; in [2] it was 0.612; in experiment [3], -0.115; in [4], 0.731; in [5] it was 2.95; in experiment [6], 0.772. In addition, the composite z-score is 1.21 in the experiment on Sam68 (KHDRBS1), -0.612 in experiment [7] and 1.1 in experiment [8]. Besides, the composite Z-score in experiment [1] was 0.91 (inactive).

Take `CCCCC[C@H]1OC[C@@]23C=C(Br)[C@@H](CC12)[C@@]1(CO1)C3=O` (stereo not given in full): the composite z-score with Albumin (Bos taurus) was -0.677; in [2], -0.126; in experiment [3], -0.0907; in experiment [4], -0.174; in experiment [5], -0.0346; in [6] it was -0.144. In addition, the figures for the composite z-score (with Sam68 (KHDRBS1); in [7]; in experiment [8]) were 0.491, -0.194 and -0.308, respectively. The composite Z-score in experiment [1] was 0.39 (inactive).

On to `CCCCCN1CC=CC23O[C@@H]4/C=C\CCCOC(=O)C4[C@H]2C(=O)N(C(C)CO)[C@@H]3C1=O` (stereo not given in full), for which the composite z-score is 0.356 with Albumin (Bos taurus); -0.427 in experiment [2]; -0.169 in experiment [3]; 0.839 in experiment [4]; 0.626 in [5]; -0.0467 in [6]. Besides, the composite z-score is 0.0008 in the experiment with Sam68 (KHDRBS1), -1.14 in experiment [7] and -0.734 in experiment [8]. The composite Z-score in experiment [1] is 0.0199 (inactive).

In the case of `CC[C@@H]1C=C(C(=O)O)[C@H](c2ccccc2)N1S(=O)(=O)c1ccc(C)cc1`, the composite z-score with Albumin (Bos taurus) was found to be 1.08; in experiment [2], 0.191; in [3] it was 0.0167; in experiment [4], 0.8; in [5], 2.24; in experiment [6] it was 1.38. Also, the composite z-score was 0.95 in the experiment on Sam68 (KHDRBS1), -0.535 in experiment [7] and 1.12 in experiment [8]. In [1], the composite Z-score was -0.12 (inactive).

On to `CC(C)C(CO)N1C(=O)[C@@H]2C3C(=O)OCCC/C=C\[C@H]3OC23C=CCN(Cn2nnc4ccccc42)C(=O)[C@@H]13` (stereo not given in full), for which the composite z-score was -0.37 with Albumin (Bos taurus); -0.256 in experiment [2]; -0.181 in [3]; 0.885 in [4]; 0.295 in [5]; 0.685 in experiment [6]. Besides, the composite z-score was 0.713 in the experiment on Sam68 (KHDRBS1), -0.81 in experiment [7] and -0.662 in [8]. The composite Z-score in experiment [1] was -0.0983 (inactive).

Source of the values: PubChem BioAssay.
